# Measurements from publication PMC7819943, “Rice protein-binding microarrays: a tool to detect cis-acting elements near promoter regions in rice”.
# Whole data set: some 39,000 sequences, median “fluorescence intensity (a.u.)” near 4,300, cut for the highest 2% near 39,000. The full list was thinned out, with the highest values kept by preference.
# Molecular target: T1, OsSMF1 (Oryza sativa, UniProt Q6ZLB0 1-436)
# T1 sequence: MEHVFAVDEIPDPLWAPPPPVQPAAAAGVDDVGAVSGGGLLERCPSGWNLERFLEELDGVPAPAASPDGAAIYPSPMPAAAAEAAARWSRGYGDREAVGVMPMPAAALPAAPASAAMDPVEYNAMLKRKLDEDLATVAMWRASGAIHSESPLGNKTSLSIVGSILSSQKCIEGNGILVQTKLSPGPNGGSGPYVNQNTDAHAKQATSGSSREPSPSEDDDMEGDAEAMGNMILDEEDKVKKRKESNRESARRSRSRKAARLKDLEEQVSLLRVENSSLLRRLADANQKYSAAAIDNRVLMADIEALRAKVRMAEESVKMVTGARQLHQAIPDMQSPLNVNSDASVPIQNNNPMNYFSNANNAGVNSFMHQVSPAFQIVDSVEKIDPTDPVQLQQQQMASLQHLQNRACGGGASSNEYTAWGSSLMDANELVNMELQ
# Experiment: protein-binding microarray (RPBM); PBS, 2% BSA, 51.3 ng/ul salmon testes DNA, 50 uM zinc acetate, 200 nM TF, 25 C, 1 h; high values mean tight binding
# Settings: protein: recombinant; tags: N-terminal polyhistidine and DsRed monomer fusion (pET32a); chain copies: 2; label: CyDye5-dUTP incorporated in the synthesized complementary strand; 3' TTTTT single-stranded linker to array surface; dsDNA, one strand shown
# Procedure, shortened: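 Polyhistidine-tagged DsRed fusions of transcription factors, joined at the N-terminus, were expressed in E. coli BL21-CodonPlus and isolated on Ni–NTA. They were incubated at 200 nM for 1 h at 25 °C on a custom Agilent array, double-stranded and BSA-blocked, in PBS with 2% BSA, salmon testes DNA and 50 µM zinc acetate. The binding signal is per-feature fluorescence intensity (arbitrary units) read on an Axon 4000B scanner after washing.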
row,Sequence,binding signal
1,GCATGGCGCCGCCATCTCGGATTCGCCGTAGTGTCTCCGCCGGAGTCACCTAGTGCAG,35300 fluorescence intensity (a.u.)
2,CACAACCACAAGGTTGTCATTACCTCTATCATCGGTGTAACGGAGTCACCTAGTGCAG,3380 fluorescence intensity (a.u.)
3,TGCTGACTATGATGCCACGTCAGCGAAACCACCCATATATCGGAGTCACCTAGTGCAG,23000 fluorescence intensity (a.u.)
4,GTATTGGAGCTCTACAGTTCGGTCTACTCCTCTCTGTTGCCGGAGTCACCTAGTGCAG,27500 fluorescence intensity (a.u.)
5,AGCTTCGCACTGGGCACGTGTGCCTGTGTGTGGGAGTCAGCGGAGTCACCTAGTGCAG,4070 fluorescence intensity (a.u.)
6,CTATATTTTACTATAAGCTTAATCAAACTTCAAAATATTTCGGAGTCACCTAGTGCAG,14400 fluorescence intensity (a.u.)
7,TAGTTAATAAAAGTCAAAATGAAGTCACAATTTGCCACGTCGGAGTCACCTAGTGCAG,8180 fluorescence intensity (a.u.)
8,CACCGCGACGCACATACCCACCCGCCGGCCACGCACGAGACGGAGTCACCTAGTGCAG,4460 fluorescence intensity (a.u.)
9,TCGATTCATTCGTTCCTTGGGTCGTGTCAGCATGGCCCATCGGAGTCACCTAGTGCAG,11100 fluorescence intensity (a.u.)
10,AGGTAATGTATCATAAAACTATAGATTTAACACTAAATTTCGGAGTCACCTAGTGCAG,53000 fluorescence intensity (a.u.)
11,TTGCTGCAGTTCTCGTATGCTTCCTAGTACTATCTGCGTTCGGAGTCACCTAGTGCAG,3230 fluorescence intensity (a.u.)
12,CGGTGGCGGGAACATGTGGGCGGTGGCAGGAGTGCAGGTGCGGAGTCACCTAGTGCAG,3810 fluorescence intensity (a.u.)
13,ACATTGACTCAGCCACCACGTCACCTAAAATCGGGAACAGCGGAGTCACCTAGTGCAG,13000 fluorescence intensity (a.u.)
14,CAAACTGCAACTCCAATATCACATTTTCTTTCTCTTTTCCCGGAGTCACCTAGTGCAG,19700 fluorescence intensity (a.u.)
15,TCAAGGACCTCGTCATCCTCTCAGGTAACACACTTTCCCTCGGAGTCACCTAGTGCAG,3780 fluorescence intensity (a.u.)
16,TTTACCATTGCGGGTGCTCTAATAGGTGGCATGCCATGCGCGGAGTCACCTAGTGCAG,4740 fluorescence intensity (a.u.)
17,AGAGGGGCAGAGAGAGAGAGTGAGTGAGAAAGAGATCAAGCGGAGTCACCTAGTGCAG,56600 fluorescence intensity (a.u.)
18,TGTACACGCGCAGGGCGGCCCTGGCGTTGCTGACGTGGCGCGGAGTCACCTAGTGCAG,42500 fluorescence intensity (a.u.)
19,GAAGAGGGGAGGGAGCTCCAAAAGGGCGAGAAAGTAAGCGCGGAGTCACCTAGTGCAG,39400 fluorescence intensity (a.u.)
20,GGATTGACGGGGACGCGGTGGTGGCGCCAACGGATGGACGCGGAGTCACCTAGTGCAG,6220 fluorescence intensity (a.u.)
21,AAGCTAGTACAAGATGCGAAATGTCGTCAGATTCAGAGATCGGAGTCACCTAGTGCAG,3580 fluorescence intensity (a.u.)
22,GTCATGGATCAAATCATCATGTATATCATCCGTCGTCGTGCGGAGTCACCTAGTGCAG,3180 fluorescence intensity (a.u.)
23,TCTTTCTGCACTTTCTCTGAACGTGGATAAGACATAACCGCGGAGTCACCTAGTGCAG,8130 fluorescence intensity (a.u.)
